27 compounds from PubChem BioAssay (NCATS) can be followed below.

Experiment [1] concerns the target Glucocorticoid receptor (Homo sapiens) (UniProt P04150). The experiment can be described thus: qHTS assay for small molecule agonists of glucocorticoid receptor signaling (AID 588532; active means well fitted curve in the direction sought with a large enough effect in the signal ratio, with a control signal flat; the % refers to the signal ratio;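 further: 100% = dexamethasone at 0.1 µM and 0% = DMSO only wells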). The settings on record: HeLa MMTV-bla, beta-lactamase ratio, agonist, 18 h; stronger effect = higher value; percent of dexamethasone control, DMSO zero. The method in brief:
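Titration series, up to 92 uM, applied to GRE-bla HeLa cells for 18 h at 37 C. Detection by CCF4 FRET substrate after 2 h at RT.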
In general terms: qHTS replaces the single test concentration by a dilution series.

For experiment [2], the target named is Vitamin D3 receptor (Homo sapiens) (UniProt P11473). In words: qHTS assay for small molecule antagonists of vitamin D receptor signaling (AID 588541).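 Further: receptor activated by calcitriol during compound treatment; series mostly up to about 77 µM; on the % scale 0 is the no-effect control and ±100 the full control effect.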 The method in brief: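 VDR-UAS-bla HEK293T cells (2000/well, 2% charcoal-stripped FBS) were treated with titrated compounds plus 1-alpha,25-dihydroxyvitamin D3 (50 nM or 3 nM final) for 16 h at 37 C. CCF4 beta-lactamase fluorescence was read; Hill fits gave IC50.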

Experiment [3] has the same target. In words: qHTS assay for small molecule agonists of vitamin D receptor signaling (AID 588543).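 Further: 0% = DMSO basal and 100% = reference agonist control.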 The method in brief:
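Agonist-mode beta-lactamase reporter: HEK293T VDR-UAS-bla cells in charcoal-stripped 2% FBS, compound series 16 h 37 C, CCF4 2 h RT. EC50 from Hill fit, scaled against DMSO and 50 nM calcitriol control.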

Experiment [4] concerns the target Thyroid hormone receptor beta (Homo sapiens) (UniProt P10828). The experiment can be described thus: qHTS assay for small molecule agonists of thyroid hormone receptor beta signaling (AID 588545).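 Further: 0% = DMSO only and 100% = 10 nM T3.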 The method in brief:
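TR-UAS-bla-GripTite HEK 293 cells in medium with 2% charcoal/dextran FBS, 0.1 mM NEAA and 1 mM sodium pyruvate were treated with titrated compounds for 18 hrs at 37 C. Beta-lactamase reporter was read with CCF4 dye (ex 405, em 460/530 nm); EC50 from Hill fits.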

Experiment [5] concerns the target Bile acid receptor (Homo sapiens) (UniProt Q96RI1). The experiment can be described thus: qHTS assay for small molecule agonists of farnesoid X receptor signaling (AID 588527).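 Further: series mostly up to about 77 µM; 0% = vehicle basal and 100% = reference agonist.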 The settings on record: HEK293T FXR-UAS-bla, beta-lactamase ratio, 16 h; stronger effect = higher value. The method in brief: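 Agonist-mode beta-lactamase reporter in GeneBLAzer FXR-UAS-bla HEK293T cells, titration up to 92 uM, 16 h exposure at 37 C, CCF4 fluorescence. Response scaled to DMSO (0%) and 100 uM chenodeoxycholic acid (100%), then Hill-fitted for EC50 and efficacy.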

The nature of experiment [6]: qHTS assay for small molecule antagonists of peroxisome proliferator-activated receptor delta signaling (AID 588535; active means well fitted inhibition curve with a large enough effect in the signal ratio, with a control signal flat, not every such curve was filed as active; the % refers to the signal ratio;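 on max response: cells co-treated with a PPAR-delta agonist as stimulator during compound exposure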). As to conditions: HEK293T PPARd-UAS-bla, beta-lactamase FRET ratio, 18 h; 460 nm channel. The method in brief: (§1)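 Compounds tested in titration on PPAR-delta-UAS-bla HEK293T cells grown in charcoal/dextran-stripped serum (2%); beta-lactamase activity read via CCF4 emission at 460 and 530 nm.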

Experiment [7] concerns the target Peroxisome proliferator-activated receptor delta (Homo sapiens) (UniProt Q03181). The experiment is described as above. The method in brief:
as §1

The target of experiment [8] is Peroxisome proliferator-activated receptor gamma (Homo sapiens) (UniProt P37231). The experiment can be described thus: qHTS assay for small molecule antagonists of peroxisome proliferator-activated receptor gamma signaling (AID 588537; active means well fitted inhibition curve with a large enough effect in the signal ratio, with a control signal flat, not every such curve was filed as active; the % refers to the signal ratio; further: potency means the concentration at half of the fitted maximal effect). The method in brief:
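HEK293 cells, PPAR-gamma-UAS-bla, 3000/well. Pre-incubation 6-6.5 h, 37 C. Compound titration with rosiglitazone 50 nM final, 16 h. CCF4 dye, 2 h RT, dual-emission fluorescence.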

A short description of experiment [9]: qHTS assay for small molecule antagonists of retinoid X receptor alpha signaling (AID 588546).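 Further: cells stimulated with 9-cis-retinoic acid as agonist; on the % scale 0 is the no-effect control and ±100 the full control effect.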 As to conditions: HEK293T RXRa-UAS-bla, beta-lactamase ratio, antagonist mode; measured here: W530 green channel, cytotoxicity proxy. The method in brief: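 Beta-lactamase reporter inhibition, read as CCF4 fluorescence ratio (ex 405, em 460/530 nm) after 2 h at RT. HEK293T UAS-bla cells, 2500/well, were stimulated with 9-cis-RA at 500 or 100 nM final alongside test compound for 18 h at 37 C.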

Experiment [10] addresses Peroxisome proliferator-activated receptor delta (Homo sapiens) (UniProt Q03181). In words: qHTS assay for small molecule agonists of peroxisome proliferator-activated receptor delta signaling (AID 588534).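 Further: 0% = DMSO basal wells and 100% = positive control agonist at 10 µM.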 The method in brief:
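Titration series tested in agonist mode on beta-lactamase reporter cells; 18 hrs at 37 C after a 5 hr pre-incubation. Readout: CCF4 fluorescence, 2 hrs RT. Hill equation gives EC50 and maximal response.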

The target in experiment [11] is Peroxisome proliferator-activated receptor gamma (Homo sapiens) (UniProt P37231). The experiment can be described thus: qHTS assay for small molecule agonists of peroxisome proliferator-activated receptor gamma signaling (AID 588536; active means well fitted curve in the direction sought with a large enough effect in the signal ratio, with a control signal flat, not every such curve was filed as active; the % refers to the signal ratio;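 further: 0% = DMSO basal wells and 100% = rosiglitazone at 2 µM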). The method in brief:
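This is an agonist-mode beta-lactamase reporter assay in HEK293 PPAR-gamma-UAS-bla cells with 1% charcoal/dextran FBS. Compound titrations ran 16 h at 37 C before CCF4 detection. EC50 and efficacy are Hill fits scaled to 2 uM rosiglitazone (100%) and DMSO basal.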

Experiment [12] in a line: qHTS assay for small molecule agonists of retinoid X receptor alpha signaling (AID 588544). Further: potency means the concentration at half of the fitted maximal effect.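 On activation: 0% = DMSO basal wells and 100% = reference agonist.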 The settings on record: HEK293T RXRa-UAS-bla, beta-lactamase reporter, 18 h; 530 nm emission.
Experiment [13] deals with Retinoic acid receptor RXR-alpha (Homo sapiens) (UniProt P19793). The description is as above.
The target in experiment [14] is Bile acid receptor (Homo sapiens) (UniProt Q96RI1). The experiment can be described thus: qHTS assay for small molecule antagonists of farnesoid X receptor signaling (AID 588526). Further: on the % scale 0 is the no-effect control and ±100 the full control effect. The method in brief:
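Concentration-response titrations were fitted to the Hill equation for half-maximal inhibition and maximal response, with data normalised to 50 uM chenodeoxycholic acid and DMSO control wells. Cells: FXR-UAS-bla HEK293T, dialyzed FBS.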

SMILES strings stand for the structures. Values joined by “and” are separate entries in the source; they are usually repeats but may differ in a detail not shown here. Equal values may be shown once. Inconclusive results are not listed. A structure can be active in one record and inactive in another. Active and inactive are the calls of the source. Unless noted, the call rests on the fitted dose curve.

Vitamin D3 receptor (Homo sapiens), sequence (P11473 whole entry, looked up): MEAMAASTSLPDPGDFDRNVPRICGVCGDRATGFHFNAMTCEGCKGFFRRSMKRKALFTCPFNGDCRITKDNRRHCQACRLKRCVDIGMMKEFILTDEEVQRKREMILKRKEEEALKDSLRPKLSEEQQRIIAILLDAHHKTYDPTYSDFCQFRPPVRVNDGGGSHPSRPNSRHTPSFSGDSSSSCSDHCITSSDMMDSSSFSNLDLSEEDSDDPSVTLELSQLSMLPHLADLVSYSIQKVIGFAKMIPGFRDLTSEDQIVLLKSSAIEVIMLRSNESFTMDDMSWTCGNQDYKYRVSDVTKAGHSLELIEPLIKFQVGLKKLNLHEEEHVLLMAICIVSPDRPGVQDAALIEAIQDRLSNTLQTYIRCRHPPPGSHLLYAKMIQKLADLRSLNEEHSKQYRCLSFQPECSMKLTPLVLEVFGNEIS
Bile acid receptor (Homo sapiens), sequence (Q96RI1 whole entry, looked up): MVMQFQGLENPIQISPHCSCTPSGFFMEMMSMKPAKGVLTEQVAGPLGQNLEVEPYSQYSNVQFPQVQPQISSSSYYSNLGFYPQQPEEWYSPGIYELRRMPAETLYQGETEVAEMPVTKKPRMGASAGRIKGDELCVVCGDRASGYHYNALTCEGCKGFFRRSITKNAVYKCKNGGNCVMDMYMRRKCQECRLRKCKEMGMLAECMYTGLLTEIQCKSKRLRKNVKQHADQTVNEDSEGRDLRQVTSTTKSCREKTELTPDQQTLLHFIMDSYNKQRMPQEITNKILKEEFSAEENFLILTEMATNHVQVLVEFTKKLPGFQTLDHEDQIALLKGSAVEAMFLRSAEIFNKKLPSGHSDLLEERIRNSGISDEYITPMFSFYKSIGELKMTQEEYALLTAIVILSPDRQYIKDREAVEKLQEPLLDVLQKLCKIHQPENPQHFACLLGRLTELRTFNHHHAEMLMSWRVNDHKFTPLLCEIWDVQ
Thyroid hormone receptor beta (Homo sapiens), sequence (P10828 whole entry, looked up): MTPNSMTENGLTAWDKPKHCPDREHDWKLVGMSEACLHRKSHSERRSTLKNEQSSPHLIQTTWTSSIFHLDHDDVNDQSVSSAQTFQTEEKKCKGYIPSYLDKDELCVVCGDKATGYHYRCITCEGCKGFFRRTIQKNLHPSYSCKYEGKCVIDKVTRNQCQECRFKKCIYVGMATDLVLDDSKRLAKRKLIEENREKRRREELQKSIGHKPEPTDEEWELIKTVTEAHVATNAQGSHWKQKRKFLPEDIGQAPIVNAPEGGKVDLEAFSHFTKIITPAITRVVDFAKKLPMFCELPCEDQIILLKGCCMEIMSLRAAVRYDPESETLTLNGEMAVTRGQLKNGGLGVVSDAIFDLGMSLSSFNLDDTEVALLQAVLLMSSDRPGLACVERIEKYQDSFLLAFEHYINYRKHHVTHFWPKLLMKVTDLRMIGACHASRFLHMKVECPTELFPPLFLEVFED
Retinoic acid receptor RXR-alpha (Homo sapiens), sequence (P19793 whole entry, looked up): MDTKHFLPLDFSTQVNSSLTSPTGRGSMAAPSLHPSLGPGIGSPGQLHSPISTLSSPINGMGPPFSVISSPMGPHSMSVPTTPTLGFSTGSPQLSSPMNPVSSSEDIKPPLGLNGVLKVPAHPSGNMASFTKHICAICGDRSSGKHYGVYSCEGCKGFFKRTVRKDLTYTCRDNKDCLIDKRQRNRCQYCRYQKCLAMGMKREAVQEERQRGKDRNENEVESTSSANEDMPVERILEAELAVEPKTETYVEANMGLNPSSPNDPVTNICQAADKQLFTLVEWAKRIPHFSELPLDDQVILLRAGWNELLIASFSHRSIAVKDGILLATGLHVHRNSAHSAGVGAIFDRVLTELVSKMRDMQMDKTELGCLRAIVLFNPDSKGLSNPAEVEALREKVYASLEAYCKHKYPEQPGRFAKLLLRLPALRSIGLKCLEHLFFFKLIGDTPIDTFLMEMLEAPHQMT
Peroxisome proliferator-activated receptor delta (Homo sapiens), sequence (Q03181 whole entry, looked up): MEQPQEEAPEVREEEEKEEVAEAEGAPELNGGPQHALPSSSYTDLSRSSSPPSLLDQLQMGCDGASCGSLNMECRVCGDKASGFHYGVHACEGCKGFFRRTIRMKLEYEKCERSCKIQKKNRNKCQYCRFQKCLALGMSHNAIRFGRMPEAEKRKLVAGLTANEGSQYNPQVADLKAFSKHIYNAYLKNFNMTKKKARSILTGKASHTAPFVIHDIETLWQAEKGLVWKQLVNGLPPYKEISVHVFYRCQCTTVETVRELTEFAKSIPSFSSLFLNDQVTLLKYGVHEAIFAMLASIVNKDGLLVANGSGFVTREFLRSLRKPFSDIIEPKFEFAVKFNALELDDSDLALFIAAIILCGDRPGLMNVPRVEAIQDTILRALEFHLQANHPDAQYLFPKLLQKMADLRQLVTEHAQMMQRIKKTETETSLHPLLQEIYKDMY
Peroxisome proliferator-activated receptor gamma (Homo sapiens), sequence (P37231 whole entry, looked up): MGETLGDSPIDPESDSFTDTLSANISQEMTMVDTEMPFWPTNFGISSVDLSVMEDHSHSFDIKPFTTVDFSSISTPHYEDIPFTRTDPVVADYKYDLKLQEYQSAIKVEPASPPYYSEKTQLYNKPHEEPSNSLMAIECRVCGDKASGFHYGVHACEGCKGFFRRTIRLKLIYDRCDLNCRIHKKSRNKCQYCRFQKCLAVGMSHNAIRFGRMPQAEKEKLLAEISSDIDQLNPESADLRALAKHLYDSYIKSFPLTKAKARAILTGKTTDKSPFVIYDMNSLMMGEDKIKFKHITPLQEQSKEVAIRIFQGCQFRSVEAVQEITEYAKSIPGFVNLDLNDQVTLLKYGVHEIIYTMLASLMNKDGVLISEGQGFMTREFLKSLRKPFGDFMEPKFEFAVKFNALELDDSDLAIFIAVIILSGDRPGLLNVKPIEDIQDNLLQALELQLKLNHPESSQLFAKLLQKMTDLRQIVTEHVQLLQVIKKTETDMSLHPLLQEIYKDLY
Glucocorticoid receptor (Homo sapiens), sequence (P04150 whole entry, looked up): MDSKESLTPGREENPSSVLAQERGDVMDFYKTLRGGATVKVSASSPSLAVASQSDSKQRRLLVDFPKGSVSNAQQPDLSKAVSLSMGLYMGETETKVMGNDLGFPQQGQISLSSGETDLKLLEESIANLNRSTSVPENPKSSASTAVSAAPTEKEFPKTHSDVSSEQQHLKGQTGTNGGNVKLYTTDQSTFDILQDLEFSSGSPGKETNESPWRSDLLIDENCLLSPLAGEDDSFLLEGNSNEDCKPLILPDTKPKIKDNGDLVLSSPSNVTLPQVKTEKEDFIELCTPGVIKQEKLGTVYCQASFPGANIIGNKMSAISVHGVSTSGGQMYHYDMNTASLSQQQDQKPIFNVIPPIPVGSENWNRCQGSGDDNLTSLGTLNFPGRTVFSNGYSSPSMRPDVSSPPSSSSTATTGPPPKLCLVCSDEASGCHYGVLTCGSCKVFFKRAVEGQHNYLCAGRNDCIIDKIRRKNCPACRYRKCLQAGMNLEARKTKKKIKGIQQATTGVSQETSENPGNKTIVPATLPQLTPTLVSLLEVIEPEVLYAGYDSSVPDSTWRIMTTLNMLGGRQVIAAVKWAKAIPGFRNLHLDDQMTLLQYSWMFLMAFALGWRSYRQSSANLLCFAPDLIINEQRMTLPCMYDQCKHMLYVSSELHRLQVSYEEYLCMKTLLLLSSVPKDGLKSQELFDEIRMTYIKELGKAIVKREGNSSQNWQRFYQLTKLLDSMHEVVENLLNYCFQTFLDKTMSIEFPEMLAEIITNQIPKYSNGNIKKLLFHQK

Turning to `CO/C=C(/C(=O)OC)c1ccccc1Oc1cc(Oc2ccccc2C#N)ncn1`, the activation in experiment [1] is -0.939% (inactive). In addition, the Potency entry in experiment [2] was “inactive”. Also, the compound was classed as inactive in experiment [3] and in [4].

Take `COC(=O)c1c(Cl)c(Cl)c(C(=O)OC)c(Cl)c1Cl`: in experiment [5], the activation was 2.52% (inactive).

For `C[C@]12C[C@H](O)[C@H]3[C@@H](CCC4=CC(=O)CC[C@@]43C)[C@@H]1CC[C@@H]2C(=O)CO`, in experiment [5], the activation was -2.3% (inactive).

As to `CCCCCCCCOc1ccc(C(=O)c2ccccc2)c(O)c1`, in experiment [5], the activation is -1.08% (inactive).

Regarding `CCCCCCCCCCCCCCCC[N+](C)(C)C`, in [1], the activation is 4.02% (inactive). For the same compound, the max response in experiment [6] was -6.14%; in experiment [9] it was -7.98%. Moreover, the Potency entry in [7], in experiment [8] and in experiment [2] was “inactive” in each case. Moreover, the compound was called inactive in experiment [3].

On to `CC(C)(C)c1ccc(O)c(O)c1`, for which the activation in [5] is 9.58% (inactive) and -7.97% (inactive). The result in experiment [10] was inactive.

In the case of `O=C(Oc1ccccc1)c1cccc(C(=O)Oc2ccccc2)c1`, the activation in [5] is 0.748% (inactive).

As to `CC(C)(C)C(O)C(Oc1ccc(Cl)cc1)n1cncn1` (stereo not given), the compound was called inactive in experiment [11] and in experiment [3]. For the same compound, the Potency result in experiment [8] and in [2] was “inactive” each time. The max response in experiment [9] is -12.3%.

For the compound `CC1=NN(c2ccccc2)C(=O)C1`, the activation in experiment [5] was -5.46% (inactive) and -0.633% (inactive).

Take `O=C(NO)c1ccccc1`: the activation in [5] was -3.15% (inactive). Further, the outcome in experiment [10] was inactive.

With `OCc1c[nH]c2ccccc12`, in experiment [5], the activation was 1.66% (inactive).

As for `CCCCOC(=O)c1ccccc1C(=O)OCc1ccccc1`, the activation in [1] was 3.04% (inactive) and 3.89% (inactive). The max response in experiment [6] was -18.4% and -2.86%; in experiment [12], -17.6% and 5.59%; in experiment [9], -7.26% and -17.3%. The Potency result in experiment [7] and in experiment [13] was “inactive” each time. Also, the result in experiment [11] and in experiment [4] was inactive.

Turning to `CN1C(=O)c2ccccc2C1=O`, the call in experiment [10] was inactive.

Regarding `COc1ccccc1O`, in [5], the activation is -0.0206% (inactive) and -3.83% (inactive) and 1.01% (inactive).

In the case of `CCCCC(CC)COC(=O)c1ccc(N(C)C)cc1` (stereo not given), the activation in experiment [5] was -1.15% (inactive) and -5.13% (inactive).

For the compound `CCCCCCCCCCCCCC(=O)OC(C)C`, the activation in [5] is -0.914% (inactive).

Take `S=c1[nH]c2ccccc2s1`: the activation in experiment [5] is -0.945% (inactive) and -0.0694% (inactive). For the same compound, the result in [10] was inactive.

As to `CN(C)[C@@H]1C(=O)C(C(N)=O)=C(O)[C@@]2(O)C(=O)C3=C(O)c4c(O)cccc4[C@@](C)(O)[C@H]3[C@H](O)[C@@H]12`, the compound was called inactive in experiment [11] and in [4]. The Potency result in experiment [8] and in experiment [13] was “inactive” in each case. Also, the max response was 10.7% and 6.3% and 19.5% in experiment [12]; 16.2% and 7.17% and 21.1% in experiment [9].

For `CS(=O)(=O)c1ccc(C(=O)C2C(=O)CCCC2=O)c([N+](=O)[O-])c1`, the compound was classed as inactive in experiment [14], in experiment [3] and in experiment [4]. Also, the activation in [5] is -1.16% (inactive); in experiment [1], 6.35% (inactive). For the same compound, the max response in [6] was 30.2%; in [12], 11.3%; in experiment [9] it was -0.159%. Also, the Potency result in experiment [7], in experiment [8] and in experiment [2] was “inactive” each time. Besides, in experiment [13], the Potency is 17.8 µM (active).

In the case of `C1=CC2C3C=CC(C3)C2C1` (stereo not given), in experiment [5], the activation was -0.353% (inactive).

For `Nc1nc2ccc([N+](=O)[O-])cc2s1`, the compound was called inactive in [10].

With `CN(C)NC(=O)CCC(=O)O`, the compound was classed as inactive in [10], in experiment [11], in experiment [3] and in experiment [4]. Further, the max response in experiment [6] is -12.7% and 32.6%; in [12] it was 6.92% and -25.6%; in experiment [9], -8.59% and -3.29%. The Potency result in experiment [7], in [8], in experiment [2] and in experiment [13] was “inactive” throughout.

With `O=c1cc(-c2ccccc2)oc2ccccc12`, the compound was called inactive in experiment [10].

In the case of `COc1ccc(C(c2ccc(OC)cc2)C(Cl)(Cl)Cl)cc1`, the activation in [5] is 7.99% (inactive) and 4.38% (inactive) and 7.59% (inactive); in experiment [1], 4.73% (inactive) and 3.18% (inactive) and 4.31% (inactive). Moreover, the call in experiment [11], in experiment [3] and in [4] was inactive. Besides, in experiment [8], the Potency result was “inactive and 28.2 µM (active)”. Also, in experiment [2], the Potency entry is “inactive”. Moreover, the max response in experiment [9] is -3.69% and 8.92%.

For the compound `ClC1=C(Cl)[C@]2(Cl)[C@@H]3[C@@H]4C[C@@H]([C@H]5O[C@@H]45)[C@@H]3[C@@]1(Cl)C2(Cl)Cl`, the activation in [1] is -15% (inactive). For the same compound, the outcome in experiment [10], in experiment [3] and in [4] was inactive. The max response in [6] was 34.4%; in [9], 5.74%. Further, the Potency result in experiment [7] and in [2] was “inactive” each time.

On to `Brc1ccccc1-c1ccccc1`, for which the call in [10] was inactive.

On to `CCCOC(=O)c1ccc(O)cc1`, for which, in experiment [5], the activation is 0.147% (inactive) and -2.34% (inactive) and 4.63% (inactive).
